Drawing on PubChem BioAssay (NCI), this text covers growth for eleven compounds.

Some test systems named below: NCI-H23 lung; NCI-H226 lung; NCI-H322M lung; HOP-62 NSCLC; NCI-H460 lung; HOP-92 NSCLC; NCI-H522 lung; A549/ATCC NSCLC; 786-0 renal; COLO 205 colon.
Common to all, as to assay: NCI-60 one-dose screen, 48 h (100 = growth as untreated, 0 = no growth, -100 = all killed)

About 83,000 compounds went through this panel and 20% of them were active in at least one assay; those are over-represented in the sample as a whole.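 Plates (96-well) were seeded with cells, treated with compound at one concentration, and incubated for 48 hours before percent growth was determined.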 A number with no mark means an inactive call. Calls of active or inactive are those of the source. Rule for the calls: active = growth percent below 10; inactive = the rest.

As for `COc1cc(CNC(=O)[C@]23CCC(C)(C)CC2C2=CCC4[C@@]5(C)CCC(OC(C)=O)C(C)(C)C5CC[C@@]4(C)[C@]2(C)CC3)ccc1OCc1cn(-c2ccc(Cl)cc2Cl)nn1` (stereo not given in full), the growth is 99% in the assay on NCI-H23 lung (10 µM unless noted); 94.8% in the assay with NCI-H226 lung (10 µM unless noted); 94.1% in the assay with NCI-H322M lung (10 µM unless noted); 105% with HOP-62 NSCLC (10 µM unless noted); 105% with NCI-H460 lung (10 µM unless noted); 116% with HOP-92 NSCLC (10 µM unless noted). The growth in the assay with NCI-H522 lung (10 µM unless noted) was 88.9%; in the assay on A549/ATCC NSCLC (10 µM unless noted), 93.1%; in the assay on 786-0 renal (10 µM unless noted) it was 107%; in the assay on COLO 205 colon (10 µM unless noted) it was 118%.
For `N#C/C(=C1/C(=O)Nc2ccccc21)c1nnc(NC(=O)c2ccc(-n3c(=O)[nH]c4ccccc4c3=O)cc2)s1`, the growth with NCI-H23 lung (10 µM unless noted) is 30.4%; in the assay with NCI-H226 lung (10 µM unless noted), 34.4%; in the assay on NCI-H322M lung (10 µM unless noted), 53.6%; with HOP-62 NSCLC (10 µM unless noted) it was 53.7%; with NCI-H460 lung (10 µM unless noted), 6.96% (active); with HOP-92 NSCLC (10 µM unless noted) it was 56%. The growth in the assay on NCI-H522 lung (10 µM unless noted) is 14.3%; in the assay on A549/ATCC NSCLC (10 µM unless noted) it was 49.8%; with 786-0 renal (10 µM unless noted), 66.1%; with COLO 205 colon (10 µM unless noted), -0.152% (active).
In the case of `Cc1ccc(/C=C/C(=O)c2ccc(S(=O)(=O)NCCNc3nc(N(C)C)nc(N4CCOCC4)n3)cc2)cc1`, the growth with NCI-H23 lung (10 µM unless noted) was 95%; in the assay on NCI-H226 lung (10 µM unless noted) it was 91.7%; in the assay with NCI-H322M lung (10 µM unless noted), 93.7%; in the assay with HOP-62 NSCLC (10 µM unless noted) it was 114%; in the assay on NCI-H460 lung (10 µM unless noted) it was 103%; in the assay with HOP-92 NSCLC (10 µM unless noted), 93.2%. The growth in the assay with NCI-H522 lung (10 µM unless noted) was 72.3%; with A549/ATCC NSCLC (10 µM unless noted), 80.4%; in the assay with 786-0 renal (10 µM unless noted), 73%; in the assay with COLO 205 colon (10 µM unless noted), 114%.
For the compound `CC/C(=C(/c1ccc(O)cc1)c1ccc(OCCN(C)C(=O)CCOCCNC(=O)Cc2ccc3c(c2)CN([C@@H]2CCC(=O)NC2=O)C3=O)cc1)c1ccccc1`, the growth in the assay with NCI-H23 lung (1 µM) was 98.2%; in the assay on NCI-H23 lung (10 µM), 92.8%; with NCI-H226 lung (1 µM), 93.9%; in the assay with NCI-H226 lung (10 µM), 47%; with NCI-H322M lung (1 µM), 88.1%; in the assay with NCI-H322M lung (10 µM), 67%. Moreover, the growth in the assay with HOP-62 NSCLC (1 µM) was 82.5%; with HOP-62 NSCLC (10 µM), 52.3%; with NCI-H460 lung (1 µM), 130%; with NCI-H460 lung (10 µM), 103%; in the assay on HOP-92 NSCLC (1 µM), 22.2%; in the assay on HOP-92 NSCLC (10 µM), 20.8%. Also, the growth was 92% in the assay on NCI-H522 lung (1 µM); 91.2% in the assay with NCI-H522 lung (10 µM); 93.1% in the assay on A549/ATCC NSCLC (1 µM); 87.8% in the assay with A549/ATCC NSCLC (10 µM); 97.2% in the assay on 786-0 renal (1 µM); 84.2% in the assay with 786-0 renal (10 µM). In addition, the growth with COLO 205 colon (1 µM) was 102%; with COLO 205 colon (10 µM) it was 62.3%.
`CS(=O)(=O)Nc1cc(-c2ccc3ncnc(Nc4ccc(OCc5cccnc5)c(Cl)c4)c3c2)cnc1Cl`: the growth in the assay with NCI-H23 lung (10 µM unless noted) was -26.9% (active); with NCI-H226 lung (10 µM unless noted), 23.8%; in the assay on NCI-H322M lung (10 µM unless noted), -2.48% (active); with HOP-62 NSCLC (10 µM unless noted), 24.3%; in the assay with NCI-H460 lung (10 µM unless noted), 35.2%; in the assay on HOP-92 NSCLC (10 µM unless noted), -27.9% (active). Also, the growth in the assay with NCI-H522 lung (10 µM unless noted) is -4.01% (active); with A549/ATCC NSCLC (10 µM unless noted), 45.6%; in the assay with 786-0 renal (10 µM unless noted) it was 2.08% (active); in the assay on COLO 205 colon (10 µM unless noted), -73.5% (active).
With `S=C(Nc1ccccc1)Nc1ccc(OCc2nc3ccc(Cl)cc3[nH]2)cc1`, the growth in the assay on NCI-H23 lung (10 µM unless noted) is 88%; in the assay with NCI-H226 lung (10 µM unless noted), 97.5%; in the assay with NCI-H322M lung (10 µM unless noted) it was 89.5%; in the assay on HOP-62 NSCLC (10 µM unless noted), 90.4%; with NCI-H460 lung (10 µM unless noted), 88.2%; with HOP-92 NSCLC (10 µM unless noted), 115%. Moreover, the growth is 61.1% in the assay with NCI-H522 lung (10 µM unless noted), 88.2% in the assay on A549/ATCC NSCLC (10 µM unless noted), 94.5% with 786-0 renal (10 µM unless noted) and 114% in the assay with COLO 205 colon (10 µM unless noted).
`CN(C(=O)CN1C(=O)/C(=C/c2ccco2)SC1=S)C1CCS(=O)(=O)C1` (stereo not given): the growth in the assay on NCI-H23 lung (10 µM unless noted) was 100%; in the assay with NCI-H226 lung (10 µM unless noted), 100%; in the assay with NCI-H322M lung (10 µM unless noted) it was 99.3%; in the assay on HOP-62 NSCLC (10 µM unless noted), 123%; with NCI-H460 lung (10 µM unless noted) it was 95.5%; in the assay on HOP-92 NSCLC (10 µM unless noted) it was 102%. The growth with NCI-H522 lung (10 µM unless noted) was 15.4%; in the assay with A549/ATCC NSCLC (10 µM unless noted), 102%; with 786-0 renal (10 µM unless noted), 93.4%; in the assay on COLO 205 colon (10 µM unless noted), 119%.
Take `O=C(Cc1c(-c2cccc([N+](=O)[O-])c2)n(-c2ncnc3c2c(-c2ccccc2)c(-c2ccccc2)n3Cc2ccccc2)[nH]c1=O)c1ccc(Cl)c(Cl)c1`: the growth with NCI-H23 lung (10 µM unless noted) is 16.1%; in the assay with NCI-H226 lung (10 µM unless noted), 39%; with NCI-H322M lung (10 µM unless noted), 79.1%; in the assay on HOP-62 NSCLC (10 µM unless noted), 44.9%; with NCI-H460 lung (10 µM unless noted) it was 33.9%; with HOP-92 NSCLC (10 µM unless noted) it was -2.08% (active). Also, the growth is 7.22% (active) in the assay on NCI-H522 lung (10 µM unless noted), 45% with A549/ATCC NSCLC (10 µM unless noted), 63.4% with 786-0 renal (10 µM unless noted) and 60.2% with COLO 205 colon (10 µM unless noted).
With `CC/C(=C(/c1ccc(O)cc1)c1ccc(OCCN(C)C(=O)COCCOCCNC(=O)Cc2ccc3c(c2)CN([C@@H]2CCC(=O)NC2=O)C3=O)cc1)c1ccccc1`, the growth with NCI-H23 lung (1 µM) is 101%; with NCI-H23 lung (10 µM), 97.4%; in the assay on NCI-H226 lung (1 µM) it was 93.8%; in the assay with NCI-H226 lung (10 µM) it was 39.9%; with NCI-H322M lung (1 µM), 93.9%; in the assay on NCI-H322M lung (10 µM), 64.1%. The growth in the assay on HOP-62 NSCLC (1 µM) was 91.6%; in the assay on HOP-62 NSCLC (10 µM) it was 38.8%; in the assay on NCI-H460 lung (1 µM), 125%; in the assay on NCI-H460 lung (10 µM) it was 110%; in the assay with HOP-92 NSCLC (1 µM), 15.5%; with HOP-92 NSCLC (10 µM), 12.7%. Moreover, the growth in the assay with NCI-H522 lung (1 µM) was 93.6%; with NCI-H522 lung (10 µM) it was 88.1%; in the assay with A549/ATCC NSCLC (1 µM), 102%; in the assay with A549/ATCC NSCLC (10 µM) it was 88.1%; with 786-0 renal (1 µM), 96%; in the assay on 786-0 renal (10 µM), 80.7%. Moreover, the growth with COLO 205 colon (1 µM) is 96.4%; in the assay on COLO 205 colon (10 µM), 31.2%.
Turning to `COc1cc(-c2ccc3ncnc(N4CCc5ccc(Cl)cc54)c3c2)cnc1Cl`, the growth in the assay with NCI-H23 lung (10 µM unless noted) was 19.9%; with NCI-H226 lung (10 µM unless noted), 18.8%; in the assay with NCI-H322M lung (10 µM unless noted), 15.9%; in the assay on HOP-62 NSCLC (10 µM unless noted), 50.2%; with NCI-H460 lung (10 µM unless noted), 12.4%; in the assay on HOP-92 NSCLC (10 µM unless noted), -0.319% (active). The growth in the assay on NCI-H522 lung (10 µM unless noted) is 38.6%; with A549/ATCC NSCLC (10 µM unless noted) it was 34.7%; in the assay on 786-0 renal (10 µM unless noted) it was 14.1%; with COLO 205 colon (10 µM unless noted), 32.1%.
Take `COc1cc(C=O)ccc1OC(=O)c1cc(-c2ccc(C)cc2)n(-c2ccc(S(C)(=O)=O)cc2)n1`: the growth is 101% in the assay on NCI-H23 lung (10 µM unless noted); 138% in the assay on NCI-H226 lung (10 µM unless noted); 101% in the assay with NCI-H322M lung (10 µM unless noted); 102% with HOP-62 NSCLC (10 µM unless noted); 110% with NCI-H460 lung (10 µM unless noted); 98.3% with HOP-92 NSCLC (10 µM unless noted). Further, the growth in the assay with NCI-H522 lung (10 µM unless noted) is 93.3%; in the assay on A549/ATCC NSCLC (10 µM unless noted), 103%; in the assay with 786-0 renal (10 µM unless noted), 102%; in the assay on COLO 205 colon (10 µM unless noted) it was 126%.
